HepG2 tox: counter-screen for TGF-b inhibitors: cytotoxicity in HepG2 cells; actives 0.76% (n = 410,000); HepG2 CAGA-GFP viability, ATP luminescence, 18 h; Potency, µM (top dose mostly 46.1 µM), inactives show at the top dose activity change, negative = cytotoxicity, hits mostly cytotoxic; further: potency means the concentration at half of the fitted maximal effect
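CellTiter-Glo luminescence gave cytotoxicity after 18 hours at 37 degrees C. The cells were HepG2 CAGA-GFP in 1% FBS DMEM, stimulated with 500 pg/mL TGF-beta after compound addition. %Activity was normalised to no-cell wells (complete cell-killing) and DMSO (no toxicity), and curves were fitted and classified.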
uPA generation: inhibitors of cell surface uPA generation; cell surface uPA generation assay, qHTS; Potency, µM (titrated, usually from 38.3 µM), inactives show at the top dose activity change, negative = inhibition, most hits filed as inhibitors; actives 0.31% (n = 330,000); AID 540303; active means well fitted inhibition curve with a large enough effect; inconclusive means small, poorly fitted or top-dose-only effect; inactive means no such curve, though single readings can be large or run the other way; tested in mouse RAW 264.7 cells; further: potency means the concentration at half of the fitted maximal effect; on the % scale 0 is the no-effect control and ±100 the full control effect; nearly all actives have a fitted effect of over 55% in size
ATXN2 expr inh: ATXN2 expression inhibition | HEK-293 ATXN2-luciferase reporter, luminescence, 24 h | Potency, µM (series often up to 57 µM), for inactives: top-dose activity change, negative = inhibition, hits mostly inhibitors | actives 0.72% (n = 360,000); further: potency means the concentration at half of the fitted maximal effect; on the % scale 0 is the no-effect control and ±100 the full control effect; nearly all actives have a fitted effect of over 55% in size
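ATXN2-luciferase reporter cells (luciferase flanked by upstream and downstream ATXN2 gene portions) were treated 24 h at 37 °C with compounds at up to 57 uM. SteadyGlo luminescence gave expression; GF-AFC fluorescence gave viability.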
S2 tox: cell viability loss in ATXN counter-screen. S2 cells (HEK-293 line with an ATXN2-luciferase reporter) viability, CellTiter-Fluor protease fluorescence, 24 h. Potency, µM (titrated, usually from 56.7 µM), most hits filed as cytotoxic. actives 0.49% (n = 400,000). AID 651635; further: potency means the concentration at half of the fitted maximal effect; nearly all actives have a fitted effect of over 40% in size
TGFb SMAD3 inh: TGF-b pathway inhibition; actives 1.2% (n = 410,000); Potency, µM (titrated, usually from 46.1 µM), without a hit: at the top dose activity, negative = inhibition, actives largely listed as inhibitors; HepG2 CAGA-GFP TGF-b/SMAD3 reporter, GFP fluorescence, 18 h; TGF-beta stimulated, 500 pg/mL final; further: potency means the concentration at half of the fitted maximal effect; on the % scale 0 is the no-effect control and ±100 the full control effect; nearly all actives have a fitted effect of over 65% in size
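First, reporter cells (HEPG2 CAGA-GFP) rested 2 h at 37 degrees C. Next, compounds were pinned in and TGF-beta added to 500 pg/mL final. After 18 h, GFP was imaged per cell and summed per well.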
Giardia kill: kills Giardia lamblia; Giardia lamblia trophozoite viability; activity change, % at 7.66 µM, hits read low; actives 0.15% (n = 340,000); AID 540267; in the data active means activity change below about -80%; inconclusive means between about -30% and that limit;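 further: parasites exposed to compound for two days anaerobically before the ATP read; on the % scale 0 is the no-effect control and ±100 the full control effect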
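Each well holds 100 Giardia trophozoites and compound. After two days (48 hrs) at 37 deg C in anaerobic conditions, ATP is quantified by luminescence.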
* marks the source's active call; other numbers are inactive results; i = inactive; u = inconclusive; x = not tested or not shown; ! = a repeat was not active. Most compounds without a hit are left out; they make up all but 2.6% or so of the library. Unless noted, the call rests on the fitted dose curve; in most records, active means well fitted curve in the direction sought with a large enough effect; inconclusive means small, poorly fitted or top-dose-only effect, or another doubt; inactive means no such curve, though single readings can be large; an effect the other way counts as inactive or inconclusive.

SMILES | HepG2 tox | uPA generation | ATXN2 expr inh | S2 tox | TGFb SMAD3 inh | Giardia kill
O=C(c1ccco1)N(Cc1cc2cc3c(cc2nc1N1CCOCC1)CCC3)CC1CCCO1 (stereo not given) | x | x | x | i | x | x
N=c1n(CCN2CCCCC2)c2ccccc2n1CC(O)COc1ccccc1 (stereo not given) | -49% | -8% | u | 25µM*! | 11µM*! | -11
COc1ccc(CN2CCCC(CNC(=O)c3ccc(F)cc3)C2)c(C)c1C (stereo not given) | 7.9µM* | 15% | x | i | -12% | -7
Cc1ccc(S/C=C\C(=O)c2ccccc2)cc1 | -9% | 1% | u | 22µM* | u | 13
CCOC(=O)[C@]12CCCC=C1N(Cc1ccc(Cl)cc1Cl)C(=O)[C@H](CC(=O)NCCc1ccccc1OC)C2 | x | x | 0% | u | x | x
N#Cc1ccc(C(=O)Nc2nnc(-c3cccs3)o2)cc1 | -20% | u | u | i | -9% | -2
Cc1cc(Br)cc(Br)c1OCC(=O)NNC(=O)Nc1ccccc1 | -55% | 4% | 26% | i | -3% | 8
COc1cc(OC)cc(-c2ccc3ncc4ccc(=O)n(-c5ccc(N6CCNCC6)c(C(F)(F)F)c5)c4c3c2)c1 | x | x | 19µM* | x | x | x
Cc1cccc(NC(=S)N/N=C/c2ccc([N+](=O)[O-])s2)c1 | 6.3µM* | -8% | 20µM* | x | 7.1µM* | -21
O=[N+]([O-])c1cc(Cl)c(O)c2ncccc12 | -5% | -12% | 20µM* | u | u | 0
COCCNc1nc(NC(C)C)nc2ccsc12 | -7% | x | 4% | i | -16% | x
CCOC(=O)Cn1c(=N)n(CCOc2ccc3ccccc3c2)c2ccccc21 | -100% | -2% | -23% | u | 11µM* | 24
CSc1nc2c([nH]1)c(=S)n(C)c(=O)n2C | -37% | 1% | -14% | i | 13µM* | 9
Nc1nc(Cl)nc2c1ncn2[C@@H]1O[C@H](CO)[C@@H](O)[C@H]1O | -41% | u | -3% | i | u | 5
COc1ccc([C@H]2CC(=O)C=C(c3ccc(Cl)c(C(F)(F)F)c3)C2)cc1OC | -38% | 4% | u | u | u | -17
CCc1ccn2cc(-c3ccc4c(c3)OCO4)nc2c1 | -62% | -17% | 3.5µM* | u | -23% | u
CCc1ccccc1N(C)C(=O)c1cn(CC(C)C)c(=O)c2cc(OC)c(OC)cc12 | -29% | x | -39% | u | u | x
CCCc1ccc(C(C)NC(=S)NCc2ccc(F)cc2)cc1 (stereo not given) | -11% | -1% | -39% | i | u | -22
COC(=O)c1ccc2nc(NC(=O)CCS(=O)(=O)c3ccccc3)sc2c1 | 2% | -8% | 16% | i | u | 3
COc1ccc(OC)c(S(=O)(=O)N2CCN(c3ccccc3)CC2)c1 | -8% | -7% | 51% | x | -5% | -18
O=C(NCCc1nc2ccccc2n1CCCOc1ccc(Cl)cc1)C1CCCCC1 | -97% | x | x | x | 18µM* | 3
CCC(C)n1ncn(-c2ccc(N3CCN(c4ccc(OC[C@H]5CO[C@](Cn6cncn6)(c6ccc(Cl)cc6Cl)O5)cc4)CC3)cc2)c1=O (stereo not given in full) | x | x | u | i | x | x
O=C(NC(c1ccc(F)cc1)c1ccc2ccccc2n1)C1CCN(Cc2ccc(Oc3ccccc3)cc2)CC1 (stereo not given) | -3% | x | -32% | i | u | x
Cc1ccn(-c2ccc(-c3ncco3)cc2)c(=O)c1-c1ccc2nc(N)ncc2c1 | x | x | -13% | x | x | x
CCn1c(C)nc2cc(-c3nc4n(n3)Cc3ccccc3-4)ccc21 | 1.3µM* | -10% | 0.4µM* | i | -11% | -105*
COc1ccc(C(C[N+](=O)[O-])C2(c3ccc(OC)c(OC)c3)C(=O)c3ccccc3C2=O)cc1 (stereo not given) | 18µM* | -14% | 2% | i | u | -26
CCN(CC)C(=O)[C@H]1C[C@H](CC(=O)NC/C=C(\C)CCC=C(C)C)C(=O)N2CCc3c([nH]c4ccc(Cl)cc34)[C@]12C | -3% | -14% | -3% | i | u | -26

Screening results from PubChem BioAssay.
